Screens (PubChem)
aSyn rescue = inhibitors of alpha-synuclein toxicity in yeast. Yeast expressing alpha-synuclein, growth rescue, BacTiter-Glo, 24 h. Potency, µM (highest dose often 46.1 µM), usual class: activators. 370,000 tested, 0.14% active. AID 652106; also: nearly all actives have a fitted effect of over 65% in size
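Galactose-induced alpha-syn yeast (OD600=0.02, raffinose-pregrown) + pinned cpd, 24 hr, 30 deg C; growth by BacTiter-Glo luminescence. Growth restoration scores as activation.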
Abeta rescue = compounds reversing amyloid beta toxicity in yeast; 410,000 tested, 0.063% active; yeast expressing A-beta42, growth rescue, OD600, 48 h; response scale: 0% DMSO, 100% iron-clioquinol control; Potency, µM (series often up to 46.1 µM), usual class: activators; AID 1347071; also: nearly all actives have a fitted effect of over 55% in size
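Yeast A-beta toxicity model in growth medium with pinned compounds, 48 h at 30 C; growth read as absorbance at 600 nm. Normalized to FeCl3/clioquinol equimolar mix (positive) and DMSO (negative).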
FUS yeast rescue = FUS proteinopathy suppression in yeast; S. cerevisiae FUS-expressing, growth rescue, OD600, 24 h; Potency, µM (highest dose often 76.6 µM), hits mostly activators; 390,000 tested, 0.24% active; also: nearly all actives have a fitted effect of over 55% in size
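Absorbance at 600 nm, taken 24hr after compound addition, measured rescue of FUS-yeast growth at 30C. Induction used 2% galactose with seeding at OD 0.005. Controls: CP55940 from 92uM final, DMSO only.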
TDP43 rescue = TDP-43 toxicity inhibition in yeast; AID 652104; 410,000 tested, 1.8% active; Potency, µM (doses to about 46.1 µM), most hits filed as activators; TDP-43 expressing yeast growth rescue, BacTiter-Glo, 24 h; also: nearly all actives have a fitted effect of over 50% in size
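In this qHTS, compounds that restore growth of yeast expressing TDP-43 appear as activators. Cells (OD600=0.02, galactose medium, raffinose-pregrown) are incubated with compound 24 hr at 30 deg C and growth is quantified by BacTiter-Glo.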
Numbers stand for hits; . = inactive; ? = inconclusive; / = no result given; ! = not confirmed by another sample; [ ] = remark or other dose. This is a sample that favours compounds with a hit; in the whole collection about 2.1% have one here. Calls follow the shape of the dose curve; as a rule, active = well fitted curve in the direction sought with a large enough effect; inconclusive = small, poorly fitted or top-dose-only effect, or another doubt; inactive = no such curve, though single readings can be large; an effect the other way counts as inactive or inconclusive.

SMILES	aSyn rescue	Abeta rescue	FUS yeast rescue	TDP43 rescue
CCc1ccc(-c2nc(CN3CCC(C(=O)NCc4ccc(F)cc4)CC3)c(C)o2)cc1	/	.	.	2µM
COc1cc(OC)c(OC)cc1/C=C/c1nc2ccccc2o1	.	/	/	/
O=C(CSc1nnnn1C1CCCCC1)Nc1nc2c(s1)CCCC2	?	.	.	13µM
CCC(C)(C)n1nnnc1C(c1cccnc1)N1CCC(Cc2ccccc2)CC1 (stereo not given)	?	.	.	10µM
CSc1nn(Cc2cccc(Cl)c2)c(N(C(C)=O)C(C)=O)c1S(=O)(=O)c1ccccc1	/	.	.	11µM
O=C(Nc1ccc(Br)cn1)c1cnn2c1NC(=C1CC1)C=C2C(F)F	.	/	/	/
CC1Nc2ncnc(N3CCc4ccccc4C3)c2N(Cc2ccc(Br)cc2)C1=O (stereo not given)	?	.	?	11µM
CC1(C(=O)NS(=O)(=O)c2ccccc2Cl)CCN1C(=O)C1(c2ccccc2)CCCC1 (stereo not given)	.	.	.	?
O=c1c2ccccc2nc(-c2ccccc2)n1Cc1ccccc1	.	.	.	22µM
COC(=O)C12C=C3CC(C)=C3C(=O)N1Cc1[nH]c3ccccc3c1C2 (stereo not given)	/	/	.	/
COC(=O)CC(=O)CSc1nc2c(cc1C#N)CCC2	.	.	.	.
Cc1nc2ccc(NS(=O)(=O)c3ccc(F)cc3F)cc2s1	.	.	/	12.6µM
O=C(CCn1nnc(-c2cccs2)n1)NCc1cccs1	/	/	.	/
Cc1cccc(-c2nc3ccccc3c3nncn23)c1	.	.	.	18µM
COCCCn1c(N)c(-c2nc3ccccc3n2C)c2nc3ccccc3nc21	.	.	.	.
CN(CCC#N)c1ccc(/C=C/c2ccnc3ccccc23)cc1	.	/	/	/
CCc1ccc(-n2nc(CO)c(C(=O)NC)n2)cc1	/	.	.	?
COc1cc(OC)c(NC(=O)Cn2ncn3c(cc4cc(C)ccc43)c2=O)cc1Cl	/	.	.	.
COc1cccc(CNC(=O)c2c(C)nn(-c3ccc(F)cc3)c2-n2cccc2)c1	.	.	.	?
O=C(Sc1nnc(-c2ccccc2)o1)N1c2ccccc2Sc2ccccc21	.	?	.	11µM
Cc1cn(C)c(CC(=O)Nc2cccc(Cl)c2C)c1C(=O)O	/	.	.	.
O=C(CSc1ccccc1Cl)N1CCC(c2nc3ccccc3s2)CC1	?	.	.	?
O=S(=O)(Cc1cc(Cl)nc(-c2ccccc2)n1)c1ccccc1	.	.	.	.
COc1ccccc1C(=O)OCc1cc(=O)n2ccsc2n1	.	.	.	16µM
O=C(Nc1ccon1)c1cc2c(s1)CCCCCC2	.	.	.	13µM
SMILES	aSyn rescue	Abeta rescue	FUS yeast rescue	TDP43 rescue
Cc1cccc(-n2ncc3c(NC(C)C)ncnc32)c1	.	.	.	11µM
CCOC(=O)Nc1cccc(OCC(=O)Nc2ccccc2OC)c1	.	.	.	16µM
CN(C)S(=O)(=O)c1cccc(C(=O)N/N=C\c2ccnc3ccccc23)c1	/	/	.	/
CN1[C@@H](Cc2ccccc2)COc2cccc(F)c2S1(=O)=O	/	/	.	/
Nc1ccc(N=Nc2ccccc2O)c(N)c1	.	.	.	.
O=C(Cc1ccc(S(=O)(=O)N2CCOCC2)s1)N1CCN(S(=O)(=O)c2ccccc2[N+](=O)[O-])CC1	.	.	22.4µM	.
CC(=O)N1CCN(C(C)=O)c2ccccc21	.	.	/	.
C(=C\c1nc(-c2cccnc2)no1)/c1ccccc1	.	.	.	2.2µM
C=CS(=O)(=O)c1c2cc(OC)ccc2nc2ccc(OC)cc12	.	.	/	3.5µM
COc1cccc(NS(=O)(=O)c2ccc3[nH]cc(C(=O)N(C)C4CCCCC4)c(=O)c3c2)c1	/	.	.	.
Cc1ccc(/C=N/NC(=S)N2CCOCC2)cc1	.	?	/	22µM
Cn1ccc2ccc(-c3ccc4c(c3)[C@]3(CCC[C@@H](OCc5ccccc5)[C@@H]3NC(=O)CCc3ccccc3)C(=O)N4Cc3ccccc3)cc21	/	/	.	/
Cc1ccccc1S(=O)(=O)NC(=O)C1(C)CCN1C(=O)c1ccccc1CCc1ccccc1 (stereo not given)	.	.	?	35µM
C/C(=N\Nc1ccc(F)cc1F)c1ccccc1O	.	.	.	12.6µM
CCOC(=O)c1c(N)n(CCOC(=O)c2cccs2)c2nc3ccccc3nc12	.	.	.	.
COc1cccc(C2=CC(=O)C[C@H](c3ccc4c(c3)OCO4)C2)c1	.	.	.	18µM
O=C(Cn1c(=O)cnc2ccccc21)Nc1ccccc1N1CCOCC1	.	.	.	.
CCCn1c2ccccc2c2cc(C(=O)O)ccc21	.	.	.	6.31µM
COc1ccc(/C=C2\CC3(OC(=O)c4ccco4)CCCN2C3)cc1 (stereo not given)	/	/	.	/
CC(=O)/C(N=Nc1nc2c([nH]1)c(=O)n(C)c(=O)n2C)=C(\C)O	.	.	2.2µM	.
Cc1ccc(C2=NN(Cc3nnc(-c4ccccc4)o3)C(=O)SC2)cc1	.	.	/	18µM
O=[N+]([O-])c1cc(S(=O)(=O)Oc2ccccc2)ccc1Cl	.	.	/	11µM
Nc1nc(Cl)nc2c1ncn2[C@@H]1O[C@H](COP(=O)(O)OP(=O)(O)OP(=O)(O)O)[C@@H](O)[C@H]1O	21µM	/	/	/
O=c1oc2ccccc2n1CCCOc1ccccc1Cl	/	.	.	15.8µM
Cc1ccccc1-c1nc(-c2cccnc2)no1	.	.	.	14µM
SMILES	aSyn rescue	Abeta rescue	FUS yeast rescue	TDP43 rescue
O=C(c1cc(-c2cccs2)on1)N1CCN(c2ccccc2)CC1	.	.	.	11.2µM
CCOc1ccc(NC(=O)c2cc(S(=O)(=O)NC3CCCCCC3)ccc2F)cc1	/	.	.	13µM
CC1CCc2onc(C(=O)NCc3ccco3)c2C1 (stereo not given)	.	.	.	25µM
COC(=O)[C@]12C[C@H](CC(=O)N3CCCCC3)C(=O)N(CCc3ccc(OC)c(OC)c3)C1=C[C@H](C1CCCC1)O[C@@H]2C	/	/	.	/
Cc1cc(C)c2c(-n3cccc3)nn(CC#N)c2n1	.	.	.	12.6µM
Nn1c(SCC(=O)Nc2nccs2)nnc1-c1cc(-c2ccc(Cl)cc2)n[nH]1	/	/	.	/
C=C1C=C(C(F)F)n2ncc(C(=O)N3CCCCC3)c2N1	.	/	/	/
Clc1ccc(-n2ncc3c(NCC4CCCO4)ncnc32)cc1 (stereo not given)	.	.	.	11µM
CCOc1ccccc1NS(=O)(=O)c1cccc2nsnc12	.	.	.	.
CC(=O)NCCCc1ccc(C(=O)COC(=O)CNC(=O)c2ccc3ccccc3c2)cc1	.	/	/	/
Cc1scc(-c2n[nH]c(=S)n2C(C)c2ccccc2)c1C (stereo not given)	.	.	/	35µM
N#C/C(=C\c1cccnc1)c1ccc([N+](=O)[O-])cc1	.	.	.	11µM
N#Cc1nccnc1S(=O)(=O)c1cccs1	.	.	.	12.6µM
c1csc(-c2nnc(N3CCCCCC3)c3ccccc23)c1	.	.	.	.
